Compound activity (PubChem BioAssay)
In the library only some 19% were active in any assay of this set; here they are far more common.
IL1B secr inh – blocks inflammasome-driven IL-1 beta release | actives 4.7% (n = 360,000) | THP-1 LPS/ATP IL-1B secretion, AlphaLISA, 16 h; hits give low values | activity change, % at 57.5 µM; in the data active = activity change below about -50%; inconclusive = mostly about -30% to -49%
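THP-1 cells pretreated 1 hr with compounds (up to 57.5 uM final), then stimulated with LPS (250 ng/mL final) plus ATP (1.25 mM final); secreted IL-1B measured by AlphaLISA after 16 hr, decreased signal indicating inhibition.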
DT40 TDP1 CPT – DT40-hTDP1 cell growth loss with CPT | Potency, µM (top dose mostly 46.2 µM), for the others: at the top dose activity change, negative = growth inhibition, usual class: inhibitors | chicken DT40 Tdp1-/-;hTDP1 cells + 20 nM CPT, ATP luminescence, 48 h | actives 12% (n = 420,000); note: potency is the fitted concentration of half-maximal effect; nearly all actives have a fitted effect of over 55% in size
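Chicken DT40 Tdp1-/- cells complemented with human TDP1, 400 cells/well, exposed to compounds plus 20 nM camptothecin for at least 48 h at 37 C; viability read as ATP content by CellTiter-Glo luminescence.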
ELG1 DNA repair – blocks ELG1-dependent DNA repair in HEK293T cells | HEK293T ELG1-luciferase reporter, luminescence, 16 h; DNA damage induced by 5-fluorouridine | actives 2.3% (n = 330,000) | Potency, µM (doses to about 46.1 µM), without a hit: at the top dose activity change, negative = inhibition, most hits filed as inhibitors; note: potency is the fitted concentration of half-maximal effect; nearly all actives have a fitted effect of over 55% in size
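Reporter activity after DNA damage by 5-fluorouridine is monitored. Compound-treated cells incubate 16 hr at 37 °C, then ONE-Glo is added for 30 min before luminescence reading.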
HT1080NT lethal – kills 2HG-producing HT-1080-NT fibrosarcoma cells; HT-1080-NT fibrosarcoma viability, CellTiter-Glo ATP luminescence, 48 h; Potency, µM (highest dose often 46.1 µM), for inactives: at the top dose activity, negative = less viability, hits mostly cytotoxic; actives 1.6% (n = 360,000); AID 686970;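 note: NT is the 2HG producing partner of a matched IDH1 knockdown line; potency is the fitted concentration of half-maximal effect; 0% = DMSO-treated cells and -100% = media-only wells without cells; nearly all actives have a fitted effect of over 55% in size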
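Luminescent CellTiter-Glo readout after 48 hours of compound exposure at 37 degrees C defined viability of HT-1080-NT cells. Activity was normalized to DMSO wells and cell-free media wells; concentration-response curves were fitted and assigned curve classes.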
DT40 TDP1 no CPT – qHTS for Inhibitors of human tyrosyl-DNA phosphodiesterase 1 (TDP1): qHTS in cells in absence of CPT. DT40 Tdp1-/- hTDP1 cells, no CPT, ATP luminescence, 48 h. Potency, µM (titrated, usually from 46.2 µM), for inactives: at the highest dose activity change, negative = growth inhibition, most hits filed as inhibitors. actives 15% (n = 420,000); note: potency is the fitted concentration of half-maximal effect; nearly all actives have a fitted effect of over 55% in size
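Chicken DT40 Tdp1-/- cells stably complemented with human TDP1 were seeded at 400 cells/well with DMSO in place of 20 nM camptothecin. After compound pinning, cells grew at least 48 hr at 37 °C; viability read by CellTiter-Glo luminescence.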
HT1080 IDH1KD tx – kills HT-1080 cells with IDH1 knockdown | Potency, µM (top dose mostly 46.1 µM), for inactives: at the highest dose activity, negative = toxicity, most hits filed as cytotoxic | actives 2% (n = 360,000) | HT-1080 IDH1 knockdown viability, ATP luminescence, 48 h;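 note: potency is the fitted concentration of half-maximal effect; 0% = DMSO wells and -100% = cell-free medium wells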
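In this qHTS, HT-1080 cells depleted of IDH1 are exposed for 48 h at 37 °C to compound titrations. Toxicity is scored from CellTiter-Glo luminescence, with DMSO as full viability and medium alone as none.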
The depositor's hits bear a star; ? = inconclusive; / = not tested or not shown; [ ] = dose if it differs, or a comment. Unless noted, calls come from the whole dose curve; as a rule, active = well fitted curve in the direction sought with a large enough effect; inconclusive = small, poorly fitted or top-dose-only effect, or another doubt; inactive = no such curve, though single readings can be large; an effect the other way counts as inactive or inconclusive. Unless noted, % is set by controls: 0 for no effect and ±100 for the full control effect.

SMILES | IL1B secr inh | DT40 TDP1 CPT | ELG1 DNA repair | HT1080NT lethal | DT40 TDP1 no CPT | HT1080 IDH1KD tx
Cc1ccc(CC(=O)N2CCN(c3cccc(C(F)(F)F)c3)CC2)cc1 | -5 | 23µM* | -12% | 5% | 18µM* | -8%
CCCN(CCC)C(=O)Cn1c(=O)n(-c2ccc(OC)cc2)c(=O)c2ccc(C(=O)NCc3ccc(C)cc3)cc21 | / | ? | / | / | 16µM* | /
COc1ccc2cc(-c3cc(C(=O)OCC(=O)NC4CCS(=O)(=O)C4)c4ccccc4n3)ccc2c1 (stereo not drawn) | -19 | ? | ? | ? | ? | 10µM*
CC(=O)Nc1ccc(S(=O)(=O)N2CCN(c3ccc([N+](=O)[O-])cc3)CC2)cc1 | 7 | 23µM* | ? | -12% | 21µM* | -11%
CCN(CC)C(=O)C1CCN(c2cc(C)nc3c(-c4ccc(OC)c(OC)c4)c(C)nn23)CC1 | / | -26% | / | / | ? | /
CCOc1ccccc1Nc1nnc(SCC(=O)NC2CCS(=O)(=O)C2)s1 (stereo not drawn) | -10 | -18% | ? | 9% | 14% | 10%
O=C(c1ccc(CS(=O)Cc2ccc(Cl)cc2)o1)N1CCN(C2CCCCC2)CC1 (stereo not drawn) | -28 | -7% | / | -9% | ? | -11%
CCOc1ccc(/C=N/n2c(C3CCCCC3)n[nH]c2=S)cc1 | -26 | ? | -8% | 8% | ? | 7%
COc1cc2nc(N3CCOCC3)nc(NC(C)C)c2cc1OC | / | ? | / | -2% | ? | 15%
O=C(NCCCCc1ccccc1)c1ccc(Br)cc1 | -9 | ? | ? | 7% | ? | 0%
CC1CCN(C(=O)COC(=O)c2cccc(S(=O)(=O)N3CCOCC3)c2)CC1 | 13 | 5% | / | 4% | -26% | 8%
CCN1CCN(CCCOc2ccc(-c3ccccc3)cc2)CC1 | -56* | ? | ? | ? | ? | ?
COC(=O)c1ccc2c(=O)n(Cc3ccc(C(=O)NC(C)C)cc3)c(=S)[nH]c2c1 | 32 | ? | 10% | -1% | 23µM* | 0%
Cc1ccc2cccc(O)c2n1 | / | 7.1µM* | / | / | 7.1µM* | /
COCCOC(=O)c1c(C)oc2ccc(NS(=O)(=O)c3ccc(C(=O)O)cc3)cc12 | 0 | -2% | -2% | 3% | -27% | 1%
CCN(CC)CCCNC(=O)CCCn1c(=O)[nH]c2ccc(Br)cc2c1=O | / | -6% | / | / | -4% | /
COc1ccc(CN=C2NC(=O)CC(C(=O)Nc3cc(C)cc(C)c3)S2)cc1 (stereo not drawn) | -5 | 8% | -2% | 19% | 6% | 13%
Cc1c(C(=O)OC2CCC(C)CC2)[nH]c2c1C(=O)CC(c1ccc(N(C)C)cc1)C2 (stereo not drawn) | / | -19% | / | / | -16% | /
CC(C)(C)c1ccc(OCC(O)CN2CCN(C(=O)c3ccccc3)CC2)cc1 (stereo not drawn) | -6 | 16µM* | -18% | 1% | 21µM* | 0%
O=C(NC1CCCCC1)c1ccc(CSc2nc3ccncc3n2Cc2ccccc2)cc1 | / | ? | / | / | 21µM* | /
CC(=O)NC(Cc1cccc(C)c1)C(=O)NC1CCN(S(=O)(=O)c2ccccc2)CC1 (stereo not drawn) | -1 | 11% | -2% | 5% | -2% | 2%
CCn1c(SCC(=O)Nc2ccccc2)nc2c1c(=O)n(C)c(=O)n2C | 24 | -17% | -12% | -7% | -17% | 0%
CCOc1ccc(S(=O)(=O)NC(C)C)cc1C(N)=O | 3 | 13% | -14% | 12% | -4% | 3%
CCn1c2ccccc2c2cc(C3C(C#N)=C(N)Oc4n[nH]c(COC)c43)ccc21 (stereo not drawn) | ? | ? | ? | 11µM* | 26µM* | 8.9µM*
Cc1cccc(NC(=O)C2CCC(CNS(=O)(=O)c3ccc(Br)s3)CC2)c1 (stereo not drawn) | / | 26µM* | / | / | 16µM* | /
SMILES | IL1B secr inh | DT40 TDP1 CPT | ELG1 DNA repair | HT1080NT lethal | DT40 TDP1 no CPT | HT1080 IDH1KD tx
O=C1C=C(c2ccc3ncccc3c2)C[C@@H](c2ccc(F)cc2)C1 | -4 | ? | ? | -20% | ? | -6%
Cc1cc(C)n2nc(C(=O)OCC(=O)N(C)CC(=O)Nc3ccccc3Cl)nc2n1 | 12 | 1% | 3% | 4% | -14% | 2%
O=C(CCn1nc(-c2ccccc2)ccc1=O)N1CCN(c2ccccc2)CC1 | ? | ? | 0% | -5% | -11% | -20%
O=[N+]([O-])c1ccccc1S(=O)(=O)NCc1cccnc1 | -7 | 8.9µM* | 2% | 25% | 21µM* | 0%
COc1ccc(-n2c(=O)c3ccc(C(=O)NCc4ccc(C)cc4)cc3n(Cc3ccc(F)cc3Cl)c2=O)cc1 | / | 6% | / | / | 0% | /
CCOC(=O)c1c(NC(=O)CCCOc2ccc(C(C)(C)C)cc2)sc2c1CCCC2 | / | -3% | / | / | 4% | /
CCN(CC)c1ccc(NC(=O)COc2ccccc2C)cc1S(=O)(=O)Nc1ccccc1OC | 11 | ? | 2% | 18% | 15µM* | 16%
COc1ccc(N(Cc2ccccc2)N=O)cc1 | -9 | 9% | ? | 14% | -23% | 25%
COc1cc(-c2ccc(Cl)cn2)cc2c1OCCN(C(=O)c1ccccc1-n1cccn1)C2 | / | 0% | / | / | ? | /
CC1CC(C)CN(C(=O)c2cc(-c3ccncc3)nc3ccccc23)C1 (stereo not drawn) | -4 | ? | ? | 0% | ? | -7%
Cc1ccc(C(C)C)c(OCC(=O)NC(=S)Nc2ccccc2N2CCOCC2)c1 | 0 | 23µM* | -13% | ? | 16µM* | ?
CC(C(=O)Nc1cccc([N+](=O)[O-])c1)N1CCN(C/C=C/c2ccccc2)CC1 (stereo not drawn) | -72* | ? | -15% | 1% | ? | -4%
O=C(CN1C(=O)C(=O)N(Cc2ccco2)C1=O)c1c[nH]c2ccccc12 | 31 | -30% | -2% | ? | 16% | -28%
CCOC(=O)c1ccc(NC(=S)N(CCCN2CCCCCC2)Cc2ccco2)cc1 | -66* | ? | -6% | ? | ? | ?
Cc1nc(C)c(-c2ccc(SCC(=O)Nc3ccc(F)c(F)c3)nn2)s1 | / | 13µM* | / | / | 9.2µM* | /
COc1cc2c(cc1OC)C(c1ccc(F)cc1)N(c1cccc(C#N)c1)C(=O)C2 (stereo not drawn) | / | 15µM* | / | / | ? | /
O=C(OCCO)c1c(C2=CCCCC2)oc2c1C(OCCO)CCC2 (stereo not drawn) | 16 | -17% | / | 14% | -30% | 2%
S=C(NCc1ccncc1)Nc1cc(Cl)cc(Cl)c1 | -54* | ? | 0% | -19% | -17% | ?
